TDP1 cell noCPT: qHTS for Inhibitors of human tyrosyl-DNA phosphodiesterase 1 (TDP1): qHTS in cells in absence of CPT. DT40 Tdp1-/- hTDP1 cells, no CPT, ATP luminescence, 48 h. AID 686978, 2013. 420,000 tested, 15% active. Potency, µM (top dose mostly 46.2 µM), for the others: top-dose activity change, negative = growth inhibition, usual class: inhibitors; also: potency is read from the fitted curve at half-maximal effect; nearly all actives have a fitted effect of over 55% in size
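Growth kinetics read by CellTiter-Glo luminescence after ≥48 hr at 37 °C. Cells: DT40 Tdp1-/- stably carrying human TDP1, 400 per well, compound exposure in the absence of CPT (DMSO vehicle).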
TDP1 cell CPT: growth inhibition of DT40 Tdp1-/-;hTDP1 cells with camptothecin (screen for TDP1 inhibitors); chicken DT40 Tdp1-/-;hTDP1 cells + 20 nM CPT, ATP luminescence, 48 h; Potency, µM (highest dose often 46.2 µM), without a hit: top-dose activity change, negative = growth inhibition, hits mostly inhibitors; 420,000 tested, 12% active; also: potency is read from the fitted curve at half-maximal effect; nearly all actives have a fitted effect of over 55% in size
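Cell growth measured by CellTiter-Glo luminescence after a minimum 48 h, 37 C compound exposure with 20 nM CPT in Tdp1-knockout DT40 cells stably expressing hTDP1, seeded 400/well; qHTS titration format.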
IL-1B inflam inh: blocks inflammasome-driven IL-1 beta release; 360,000 tested, 4.7% active; THP-1 LPS/ATP IL-1B secretion, AlphaLISA, 16 h; hits give low values; AID 743279; activity change, % at 57.5 µM; in the data active = activity change below about -50%; inconclusive = mostly about -30% to -49%
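Secreted IL-1B measured by AlphaLISA bead assay after 16 h compound exposure of THP-1 cells; compounds (final up to 57.5 uM) added 1 h before LPS (250 ng/mL) and ATP (1.25 mM) stimulation; lower signal means less secretion.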
RORg inh: ROR gamma (mouse) transcription inhibition | P51450 | Drosophila S2 Gal4-RORgamma UAS-luciferase reporter, 20 h | Potency, µM (doses to about 53.6 µM), for inactives: at the highest dose activity change, negative = inhibition, most hits filed as inhibitors | 310,000 tested, 5.4% active | AID 2551; also: potency is read from the fitted curve at half-maximal effect; nearly all actives have a fitted effect of over 60% in size
Target sequence (P51450 whole entry, looked up, the tested form may be a part): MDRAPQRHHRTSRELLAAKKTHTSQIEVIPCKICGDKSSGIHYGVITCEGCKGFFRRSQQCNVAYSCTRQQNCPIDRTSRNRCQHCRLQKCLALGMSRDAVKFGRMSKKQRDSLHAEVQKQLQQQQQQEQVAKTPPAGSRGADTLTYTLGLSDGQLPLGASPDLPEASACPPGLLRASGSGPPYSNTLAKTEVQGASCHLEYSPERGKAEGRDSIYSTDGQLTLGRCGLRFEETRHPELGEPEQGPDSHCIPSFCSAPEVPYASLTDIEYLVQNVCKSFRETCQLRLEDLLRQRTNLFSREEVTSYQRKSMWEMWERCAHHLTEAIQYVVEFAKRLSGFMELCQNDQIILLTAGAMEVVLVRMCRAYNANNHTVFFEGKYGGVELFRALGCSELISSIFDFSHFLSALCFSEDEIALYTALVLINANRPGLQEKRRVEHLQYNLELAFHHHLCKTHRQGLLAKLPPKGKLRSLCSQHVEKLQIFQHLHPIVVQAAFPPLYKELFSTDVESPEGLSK
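In this cell-based reporter format, copper sulfate (700 uM final) drives Gal4–ROR gamma fusion expression from a metallothionein promoter in Drosophila Schneider cells; compounds preincubated 1 hr, reporter read after 20 hr at ambient temperature.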
VP16 counter: Gal4-VP16 reporter inhibition counter-screen; Potency, µM (highest dose often 53.6 µM), without a hit: at the top dose activity, negative = inhibition, hits mostly inhibitors; 310,000 tested, 3.5% active; Drosophila S2 Gal4-VP16 UAS-luciferase, luminescence, 20 h;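 also: Gal4-VP16 expression switched on by copper sulfate through the metallothionein promoter; potency is read from the fitted curve at half-maximal effect; nearly all actives have a fitted effect of over 50% in size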
LDHA block: LDHA (human) enzyme inhibition; purified LDHA, NADH/diaphorase-resazurin fluorescence; hits give low values; 480,000 tested, 0.15% active; P00338; activity change, % (values are at about 110 or 230 µM); AID 1347041; in the data active = activity change below about -30%; inconclusive = mostly about -25% to -30%;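 also: plate controls were DMSO wells for no effect and wells without enzyme for full effect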
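Resorufin fluorescence (ex540/em590), read at 0 and 20 min after diaphorase/resazurin addition, reports the NADH left after a 5 min room-temperature reaction of 2 nM human LDH5 with 0.06 mM NADH and 0.2 mM pyruvate.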
The depositor's hits bear a star; ? = inconclusive; . = no result shown; [ ] = remark or other dose. In the library only some 18% were active in any assay of this set; here they are far more common. Unless noted, calls follow the shape of the dose curve; as a rule, active = well fitted curve in the direction sought with a large enough effect; inconclusive = small, poorly fitted or top-dose-only effect, or another doubt; inactive = no such curve, though single readings can be large; an effect the other way counts as inactive or inconclusive. Unless noted, % is scaled to controls: 0 for no effect and ±100 for the full control effect.

SMILES	TDP1 cell noCPT	TDP1 cell CPT	IL-1B inflam inh	RORg inh	VP16 counter	LDHA block
Fc1ccc(Nc2nc(SCc3ccccc3F)nc3ccccc23)cc1	16µM*	16µM*	.	.	.	1
CCOCC(=O)Nc1ccc(-c2cn3cccnc3n2)cc1	-27%	15µM*	25	9%	-6%	2
COCc1ccc(CN2CCCC(C(=O)Nc3ccccc3-c3ccc(OC)cc3)C2)o1 (stereo unspecified)	-9%	?	8	-9%	-1%	-4
O=C(Nc1nonc1-c1ccc(Cl)cc1)c1ccccc1	?	-3%	-12	11µM*	?	4
COCCNC(=O)CSc1nc(-c2ccc(F)cc2)[nH]c1-c1ccc(Cl)cc1	26µM*	?	.	.	.	-8
Nc1nnnn1NCc1cc(Cl)ccc1OCc1ccc(F)cc1Cl	.	.	.	.	.	0
CCCn1c2ccccc2c2cnn(CC(=O)NCCCN(Cc3ccccc3)C(C)C)c(=O)c21	21µM*	?	.	.	.	0
COC(=O)c1ccc(Nc2nnc(-c3ccc(C)c(S(=O)(=O)NCC4CCCO4)c3)c3ccccc23)cc1 (stereo unspecified)	23µM*	23µM*	-63*	8%	2%	-9
Cc1cc(C(=O)C(=O)N(C)C)c(C)n1-c1ccc(Cl)c(Cl)c1	21µM*	?	6	12%	2%	-2
Cc1ccc(CNC(=O)Cn2ncc3c(C)n(Cc4ccc(Cl)cc4)c(C)c3c2=O)cc1	?	?	.	.	.	-3
Cc1ccc(Nc2nc(Nc3ccc(Cl)cc3)nc(N3CCOCC3)n2)cc1	18µM*	11µM*	.	.	.	-6
COc1ccccc1C(=O)NNC(=O)c1cc2ccccc2cc1O	18µM*	13µM*	79	.	.	-2
O=C(c1cc2nc(-c3cccs3)cc(C(F)(F)Cl)n2n1)N1CCCc2ccccc21	?	?	?	29%	-5%[0.365 µM]	-2
N#C/C(=C/c1ccc(N2CCOCC2)o1)c1nc2ccccc2[nH]1	?	?	-22	-80%	?	14
COc1cc(/C=C/c2cccc[n+]2C)ccc1OCC(=O)Nc1cccc(Cl)c1	18µM*	-18%	-71*	-7%	-1%	-24
Cc1ccc2[nH]c(CCN(C)C)c(CN3CCOCC3)c2c1	?	21µM*	-24	.	.	-2
O=C(CN1CCCc2ccccc21)N/N=C/c1ccc(F)cc1F	15µM*	21µM*	-2	29%	-3%	-1
CCOC(=O)c1ccc(Nc2nc3ccccc3nc2NS(=O)(=O)c2ccc(F)cc2)cc1	.	.	.	.	.	-3
O=c1nc(-c2ccccc2)c2cc(Cl)ccc2[nH]1	1.3µM*	?	-19	5%	0%	1
COc1c(C)cc(Br)cc1C(=O)Nc1sc2c(c1C(N)=O)CCCCC2	.	.	.	.	.	0
Cc1cc(C)c2[nH]c(C)c(CN(C)C3CCCCC3)c(=O)c2c1	.	.	.	.	.	8
COc1ccc(S(=O)(=O)N2CCN(C(=O)c3c(C)nn(-c4ccccc4)c3Cl)CC2)cc1	23µM*	?	-11	12%	-4%	-3
CCOC(=O)c1c(NC(=O)/C=C\C(=O)O)sc(C)c1-c1ccccc1	?	?	-99*	?	26%	-5
CNc1nc(-c2cccnc2)nc2ccccc12	?	?	.	4%	?	.
Cc1[nH]n(-c2nc(-c3ccccc3F)cc(=O)[nH]2)c(=O)c1CCO	-5%	-4%	-9	10µM*	-2%	3
SMILES	TDP1 cell noCPT	TDP1 cell CPT	IL-1B inflam inh	RORg inh	VP16 counter	LDHA block
c1ccc2c(-n3nnnc3SCc3nc4ccccc4[nH]3)cccc2c1	.	.	.	.	.	10
CC(C)(C)C(=O)Nc1ccc(-c2cn3ccsc3n2)cc1	?	14µM*	-4	4.5µM*	4.5µM*	-4
CCCc1nnc(NC(=O)c2ccc3ccccc3n2)s1	.	.	.	.	.	0
COc1ccccc1CNc1nc(NCc2ccc(NC(C)=O)cc2)c2sccc2n1	-29%	?	-9	.	.	1
O=C(Nc1nnc(C(F)(F)F)s1)C1CCN(C(=O)c2ccccc2Cl)CC1	.	.	.	.	.	0
Cc1ccc(CNC(=O)C23CCC(=O)N2CCS3)cc1 (stereo unspecified)	.	.	.	.	.	-17
Oc1ccc(/C=C/c2nc3ccccc3s2)cc1	.	.	.	.	.	-5
CCOC(=O)N1CCC(NC(=O)CC2C(=O)NCCN2Cc2ccccc2)CC1 (stereo unspecified)	1%	-13%	5	3%	-2%	2
CC(=O)c1ccc(N2CCN(c3ncnc4c3cnn4-c3cc(Cl)ccc3C)CC2)cc1	5.8µM*	2.6µM*	.	.	.	-6
O=C(c1cccc(Br)c1)c1nc2ccccc2[nH]c1=O	-1%	-12%	-1	.	.	-3
COc1ccc(-c2noc(-c3ccccc3C(=O)Nc3cccc(OC)c3)n2)cc1	16µM*	?	-9	31%	-10%	-1
CCOC(=O)c1cnc(-c2ccccc2)nc1Oc1ccc(OC)cc1	17%	-1%	6	-22%	4%	1
O=C1OC(O)C(C(Cl)Cl)=C1Cl (stereo unspecified)	.	.	.	2.2µM*	2.8µM*	.
O=C(N/N=C/c1ccncc1)c1ccncc1	-12%	-4%	-14	.	.	-8
C/C(Cn1cnc([N+](=O)[O-])n1)=N\NC(=O)c1ccncc1	10%	-25%	25	-9%	0%	11
CC(C)c1ccc(NC(=O)c2cc(-c3cc(F)ccc3OCC3CCCO3)n[nH]2)cc1 (stereo unspecified)	?	?	-11	.	.	-4
CCOC(=O)c1ccc(NC(=O)CSc2nc(=O)[nH]nc2C)cc1	.	.	.	.	.	-3
CCCCOC(=O)c1ccc(NC(=O)CCc2ncc(-c3ccccc3)o2)cc1	.	.	.	.	.	10
Cc1c(Cl)cccc1N(CC(=O)N1CCc2ccccc2C1)S(C)(=O)=O	.	.	.	.	.	3
Cc1c(OCC(=O)C(C)(C)C)ccc2c(-c3ccccc3)cc(=O)oc12	16µM*	?	-64*	?	-8%	-12
Cc1ccc(-c2nnc(Nc3ccc(C(=O)N(C)C)cc3)c3ccccc23)cc1S(=O)(=O)NCC1CCCO1 (stereo unspecified)	23µM*	15µM*	-23	37%	1%	-1

Assay outcomes: PubChem, National Center for Advancing Translational Sciences (NCATS)
